In all, about 10,000 compounds went through this assay and about 5,600 (56%) were called active. Rule as the data show it: active = inhibition above about 40%; inactive = the rest. The set was probably picked from earlier hits. A selection follows.

Sequence of Protein Mdm4 (Homo sapiens) + E3 ubiquitin-protein ligase Mdm2 (Homo sapiens) (O15151 whole entry, looked up): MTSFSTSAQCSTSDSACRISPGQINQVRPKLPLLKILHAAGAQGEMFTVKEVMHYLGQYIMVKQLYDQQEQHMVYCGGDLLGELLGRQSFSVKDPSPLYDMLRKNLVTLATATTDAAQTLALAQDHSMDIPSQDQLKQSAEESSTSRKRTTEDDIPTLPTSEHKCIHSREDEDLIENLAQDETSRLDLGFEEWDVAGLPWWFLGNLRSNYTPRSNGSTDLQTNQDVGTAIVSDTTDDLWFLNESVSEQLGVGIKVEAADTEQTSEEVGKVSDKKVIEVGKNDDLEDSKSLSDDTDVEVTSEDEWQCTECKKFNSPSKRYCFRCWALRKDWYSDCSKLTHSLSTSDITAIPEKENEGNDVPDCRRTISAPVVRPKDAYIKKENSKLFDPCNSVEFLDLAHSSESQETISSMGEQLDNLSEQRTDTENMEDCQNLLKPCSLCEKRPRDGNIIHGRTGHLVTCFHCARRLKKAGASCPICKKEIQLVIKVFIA
Sequence of Protein Mdm4 (Homo sapiens) + E3 ubiquitin-protein ligase Mdm2 (Homo sapiens) (Q00987 whole entry, looked up): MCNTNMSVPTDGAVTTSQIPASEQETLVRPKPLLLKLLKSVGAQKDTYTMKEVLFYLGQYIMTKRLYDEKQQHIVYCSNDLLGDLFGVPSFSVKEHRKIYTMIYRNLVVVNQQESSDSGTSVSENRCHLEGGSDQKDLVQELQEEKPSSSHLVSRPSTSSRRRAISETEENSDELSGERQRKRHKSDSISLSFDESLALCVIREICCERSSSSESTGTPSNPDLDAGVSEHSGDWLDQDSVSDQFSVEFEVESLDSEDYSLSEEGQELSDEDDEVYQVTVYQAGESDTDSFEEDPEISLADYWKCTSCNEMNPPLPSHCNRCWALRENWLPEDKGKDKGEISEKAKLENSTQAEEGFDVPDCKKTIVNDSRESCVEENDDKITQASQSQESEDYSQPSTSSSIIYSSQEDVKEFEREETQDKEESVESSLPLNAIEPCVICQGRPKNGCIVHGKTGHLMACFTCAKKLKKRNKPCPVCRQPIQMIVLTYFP

This assay has as its target Protein Mdm4 (Homo sapiens) + E3 ubiquitin-protein ligase Mdm2 (Homo sapiens) (UniProt O15151+Q00987). The assay can be described thus: Mdm2-MdmX complex disruptors, retested hits, confirmation, luminescence, single concentration (AID 489028). To be noted: Mdm2-MdmX binding, luminescent assay; at 8 µM; stronger effect = higher value.
In the case of `N#CC1=C(N)Oc2cc(O)ccc2C1C1CCCCC1` (centres undefined), the inhibition is 45.4% (active).

Regarding `C=CCn1c(C)cc(C(=O)CN2C(=O)c3ccccc3C2=O)c1C`, the inhibition is 68% (active).

As to `CC(=O)c1ccc(S(=O)(=O)N2CCN(C(=O)/C=C/c3ccc4ccccc4n3)CC2)cc1`, the inhibition was 71.5% (active).

For the molecule `CCCCCCCCn1c2c(c(=N)c3c1CCC3)CCCC2`, the inhibition was 91.8% (active).

On to `O=C(CCCN1C(=O)/C(=C\c2ccccc2)SC1=S)Nc1ccccc1O`, for which the inhibition was 69.7% (active).

In the case of `CSc1nc(-c2ccccc2)nc(C(Cl)Cl)n1`, the inhibition was 98.6% (active).

`O=C(/C=C/Sc1ncn[nH]1)c1ccc(Cl)cc1`: the inhibition is 80.4% (active).

Consider `CCOc1ccc(S(=O)(=O)Nc2cccc(C(=O)NCC3(N4CCCCC4)CCCCC3)c2)cc1`, for which the inhibition was 78.6% (active).

On to `Cc1ccc(N(Cc2cc(=O)[nH]c3ccccc23)C(=O)CCl)cc1`, for which the inhibition was 74.9% (active).

Regarding `O=C(Cc1csc(Nc2nc(=S)[nH]c3ccccc23)n1)NCCCN1CCN(c2cccc(Cl)c2)CC1`, the inhibition was 5% (inactive).

With `Cc1ccc(-c2cccc([C@H]3[C@@H]4C=CC[C@@H](C)[C@@H]4C(=O)N3Cc3ccccc3)c2)cc1`, the inhibition is -5.3% (inactive).

On to `Oc1ccc(N=Nc2nccs2)c(O)c1`, for which the inhibition is 35% (inactive).

In the case of `COc1ccc(-c2nnc(SC(=O)N3c4ccccc4Sc4ccccc43)o2)cc1`, the inhibition was 31.4% (inactive).

As for `O=C(Nc1ccc(Cl)cc1)Nc1nnc(/C=C/c2ccccc2)s1`, the inhibition was 81.4% (active).

Regarding `Cc1cc(NC(=O)/C=C/C(=O)N(c2ccccc2C)C(C(=O)NC2CCCC2)c2ccc(F)cc2)no1` (centres undefined), the inhibition was 70% (active).

`CN(C)CCCN(C(=O)c1ccc(S(=O)(=O)N2CCCc3ccccc32)cc1)c1nc2ccc(F)cc2s1`: the inhibition is 29.9% (inactive).

Regarding `O=[N+]([O-])c1ccccc1S(=O)(=O)Nc1cccc2cccnc12`, the inhibition is 64.5% (active).

`C=CCn1c(C)cc(C2=NNC(=NCC)SC2)c1C`: the inhibition was 98.1% (active).

Regarding `CSc1nc(N)c(C#N)c(-c2ccccc2Cl)c1C#N`, the inhibition is 22.9% (inactive).

On to `COc1cc2c(cc1NC(=O)COC(=O)/C=C/c1ccccc1)oc1ccccc12`, for which the inhibition is -6.7% (inactive).

As to `CCCC(=O)Nc1ccc(C(=O)N/N=C/c2ccc[nH]2)cc1`, the inhibition is 6.9% (inactive).

As for `CCSc1nsc(NC(=O)Nc2cccc(C(C)=O)c2)n1`, the inhibition was 40.8% (active).

Regarding `COc1cccc(CNCCc2c[nH]c3ccccc23)c1OCc1ccccc1F`, the inhibition was 45.4% (active).

In the case of `N#Cc1c(N)nc2c3c(sc(=N)c2c1N)NC(=O)CC3c1ccccc1Cl` (centres undefined), the inhibition was 2.45% (inactive).

Turning to `Nc1nonc1-n1nnc(C(=O)N/N=C/c2ccccc2O)c1CN1CCCC1`, the inhibition was 33.8% (inactive).

Take `Cc1ccnc(NC(=O)C2CCN(S(=O)(=O)c3c(C)c(C)cc(C)c3C)CC2)c1`: the inhibition is 69.8% (active).

In the case of `CCOC(=O)c1c(-c2cccc(C)c2)csc1NC(=O)c1c(-c2ccccc2)noc1C`, the inhibition was 92.6% (active).

In the case of `N#Cc1c(NC(=O)CSc2nc3ccccc3c(=O)n2Cc2ccco2)sc2c1CCCC2`, the inhibition was 36.7% (inactive).

For the molecule `Fc1ccc(CNc2nc3ccccc3n3nnnc23)cc1`, the inhibition is 9.85% (inactive).

Regarding `CCCCn1c(-c2cccc(C)c2)nc2cc3[nH]c(=O)c(C(C)C)nc3cc21`, the inhibition was 38% (inactive).

As to `COc1ccccc1C1C2=C(COC2=O)Nc2cc3c(cc21)OCO3` (centres undefined), the inhibition is 62.8% (active).

For `Cc1cccn2c(=O)c3cc(C(=O)NCCN4CCOCC4)c(=N)n(Cc4cccnc4)c3nc12`, the inhibition is 49.2% (active).

With `Cc1cccc(Nc2ccccc2C(=O)NCc2ccco2)c1C`, the inhibition is 43.1% (active).

For the molecule `CC(C)n1cnc2c(NCc3ccccc3)cc(N[C@@H](CO)Cc3ccccc3)cc21`, the inhibition is 32.5% (inactive).

Regarding `CCN(CC)CCC(c1cc(OC)c(OC)c(OC)c1)c1c(OC)cc(OC)c2c(-c3ccccc3)cc(=O)oc12` (centres undefined), the inhibition was 27.6% (inactive).

`Cc1cc2cc3c(cc2nc1SCC(=O)Nc1c(C)cccc1C)CCC3`: the inhibition was 43.1% (active).

As for `C=CCN(CC=C)S(=O)(=O)c1ccc(C(=O)Nc2nc3c(s2)CCc2ccccc2-3)cc1`, the inhibition was 24.2% (inactive).

As to `COc1cccc(CNC(=O)c2nnn(CC(=O)Nc3cc(Cl)ccc3C)c2N)c1`, the inhibition is 62.3% (active).

In the case of `Cn1c(=O)n(C)c2cc(C(=O)Nc3ccc(Br)cc3)ccc21`, the inhibition was 35.1% (inactive).

With `CCOC(=O)c1c(-c2ccc(C)cc2)csc1/N=C(\C)C1=C(O)c2ccccc2C1=O`, the inhibition was 28.7% (inactive).

`O=C(CSc1nc(Nc2ccccc2)nc(N2CCOCC2)n1)Nc1cc(Cl)ccc1O`: the inhibition is 35% (inactive).

For `O=C(CCCN1C(=O)/C(=C/c2ccccc2)SC1=S)Nc1ccc(O)cc1`, the inhibition is 93.9% (active).

For `CC[C@]1(C(=O)OC)[C@H]2C(=O)N(Cc3ccccc3)C(=O)[C@H]2[C@H]2CN=C(SCc3ccc(C#N)cc3)N21`, the inhibition is 98.8% (active).

Turning to `COc1ccc2sc(-c3ccccc3OC)c(-c3ccc(OCCN4CCCC4)cc3)c2c1`, the inhibition is 5.35% (inactive).

For `COc1ccc(OC)c(Nc2nc(-c3ccc(O)c(O)c3)cs2)c1`, the inhibition was 38.4% (inactive).

Consider `CCN(CC)S(=O)(=O)c1ccc(NC(=O)c2cccnc2Cl)c(NC(=O)c2cccnc2Cl)c1`, for which the inhibition is 95.8% (active).

Consider `O=C(/C=C/c1ccc(Cl)c([N+](=O)[O-])c1)c1cccnc1`, for which the inhibition is 66.7% (active).

For `NC(N)=N/N=C/c1ccc(OCc2ccc(Cl)cc2Cl)cc1`, the inhibition is 99.7% (active).

For the molecule `O=C(Nc1nnc(-c2ccccc2F)s1)c1ccccc1F`, the inhibition was -82.2% (inactive).

As to `CC(C)(C)OC(=O)NNc1c2ccccc2nc2ccccc12`, the inhibition was 21.1% (inactive).

Consider `CCn1cc(CN2CCC(C(=O)Nc3cccc(-c4cccc(Cl)c4)c3)CC2)c(C)n1`, for which the inhibition was 48% (active).

With `Cc1ccc(C(=O)NNC(=O)c2cc3cc4ccccc4nc3s2)cc1`, the inhibition is 26.1% (inactive).

As for `Cc1cc(C)cc(NC(=O)Cn2cnc3c(nnn3Cc3ccc(F)cc3)c2=O)c1`, the inhibition was 27.3% (inactive).

Turning to `CC[n+]1cc(C)ccc1/C=C/c1ccc(N(C)C)cc1`, the inhibition is 53.6% (active).

On to `COc1ccc(C(=O)NC2CCCc3c2cnn3-c2cccc(C)c2C)c(OC)n1` (centres undefined), for which the inhibition was 94.8% (active).

With `Cc1oc2c(c1C(=O)N1CCOCC1)C(=O)c1ccccc1C2=O`, the inhibition is 62.5% (active).

For `COc1ccc(-c2cc(C(=O)N(C)Cc3ccc(OC)c(OC)c3OC)c3ccccc3n2)cc1OC`, the inhibition is 46.9% (active).

Take `COC(=O)Cc1[nH]n(-c2nc3ccccc3s2)c(=O)c1C(C)=Nc1ccc(OC)cc1`: the inhibition is 89.3% (active).

As to `COc1ccc(-c2nc(-c3ccccc3)no2)c(OC)c1`, the inhibition was 50.4% (active).

Consider `Cc1nc(N=C(N)N)nc2c(C)cccc12`, for which the inhibition is 53.1% (active).

`CC1CCCCC1NC(=O)/C(C#N)=C/C=C/c1ccccc1[N+](=O)[O-]` (centres undefined): the inhibition was 93% (active).

With `C=CCSc1nsc(NC(=O)Nc2cccc(C(C)=O)c2)n1`, the inhibition is 66.8% (active).

With `Cc1cccc(NC(=O)c2nc(S(=O)(=O)Cc3ccccc3)ncc2Cl)c1`, the inhibition is 95.2% (active).

Take `COc1cccc(-n2c(SCC(=O)NC3CCCCC3)nc3n[nH]c(C)c3c2=N)c1`: the inhibition is 51.4% (active).

With `COC(=O)c1sc(-c2ccc(C(C)(C)C)cc2)cc1NC(=O)/C=C/C(=O)O`, the inhibition was 52.6% (active).

As for `COc1ccc2[nH]c(=O)c(CN(Cc3cccnc3)S(=O)(=O)c3ccccc3F)cc2c1`, the inhibition is 57.4% (active).

For `CCOC(=O)c1c(NC(=O)c2ccc(S(=O)(=O)N(C)CC3CCCO3)cc2)sc2c1CC(C)(C)NC2(C)C` (centres undefined), the inhibition is 47.1% (active).

`Cc1ccc(Oc2nc(-c3ccccn3)nc3ccccc23)cc1`: the inhibition is 3.9% (inactive).

Regarding `O=C(CCCN1C(=O)/C(=C/c2cccs2)SC1=S)Nc1ccc(O)cc1`, the inhibition was 61.5% (active).

As for `COc1ccc(CNc2nc(NCc3ccc(OC)cc3)c3ncn(C4CCCC4)c3n2)cc1`, the inhibition is 45.4% (active).

As to `FC(F)(F)c1ccc(CN2C[C@@H]3C(c4ccccc4)C4(c5ccccc5)CC3(C4)[C@H]2c2ccccc2)cc1` (some centres undefined), the inhibition is 94.5% (active).

Consider `O=C(COC(=O)/C=C/c1cn(-c2ccccc2)nc1-c1cccnc1)Nc1ccc(Cl)cc1Cl`, for which the inhibition was 18.3% (inactive).

Take `Cc1c(Cl)c([N+](=O)[O-])nn1Cc1ccc(C(=O)N/N=C\c2cc(Cl)ccc2O)o1`: the inhibition is 75% (active).

For `O=C(N/N=C/c1sc(N2CCCCC2)nc1-c1cccs1)c1cccnc1`, the inhibition was 25.3% (inactive).

Consider `O=C(/C=C/c1ccc(OCc2c(F)cccc2Cl)cc1)N1CCOCC1`, for which the inhibition was 66.7% (active).

For the molecule `Cc1ccc(OCC(O)CN2CCN(CC(O)COc3ccc(C)cc3Cl)CC2)c(Cl)c1` (centres undefined), the inhibition is 35.6% (inactive).

Consider `COc1cccc2cc(C(N)=O)/c(=N\NC(=O)c3ccccc3)oc12`, for which the inhibition was 44% (active).

For the molecule `Cc1cc(CNC(=O)c2cccc([N+](=O)[O-])c2)c2ccccc2n1`, the inhibition was 58.7% (active).

As to `O=[N+]([O-])c1ccc(Oc2ccc(F)cc2Br)c2ccncc12`, the inhibition is 53.5% (active).

Consider `COC(=O)c1c(NC(=O)COc2ccc(Cl)cc2Cl)sc2c1CC(C)(C)NC2(C)C`, for which the inhibition is 73.6% (active).

Take `CC(Nc1nc(N2CCCC2)nc2ccccc12)c1ccccc1` (centres undefined): the inhibition was 40.5% (active).

On to `Cc1[nH]nc(-c2ccc(OCc3cnn(-c4ccccc4)c3)cc2O)c1Oc1ccc(Cl)cc1`, for which the inhibition is 25.5% (inactive).

In the case of `CN1CCN(C2Cc3ccc(Cl)cc3Sc3ccc(F)cc32)CC1` (centres undefined), the inhibition is 27.8% (inactive).

With `COc1ccccc1/C=N\Nc1cc(C)nc(-n2nc(C)cc2C)n1`, the inhibition is 31.1% (inactive).

Regarding `O=C(Nc1ccncc1)c1c(F)cccc1F`, the inhibition is 61.9% (active).

Regarding `Cc1cc(C)c2c(-c3ccc(F)cc3)c(C#N)c(=O)n(C)c2n1`, the inhibition is 12% (inactive).

Regarding `CCCC(O)(CCC)C(=O)NN(C(=O)CCl)c1cccc(C)c1`, the inhibition is 58.3% (active).

Take `COc1cccc(/C=N/Nc2cc(C)nc(-c3ccccc3O)n2)c1O`: the inhibition was 93.8% (active).

With `COCCCNc1nc2c(-c3cccc(C)c3)nnn2c2ccc(Cl)cc12`, the inhibition is 67% (active).

By inhibition is commonly meant the relative decrease from the control value, in per cent.

These data come from PubChem BioAssay AID489028 (Sanford-Burnham Center for Chemical Genomics, 2010).
